Bioassay records (PubChem BioAssay)
TRPM1 prom inh – inhibitors of MITF-driven TRPM1 promoter in melanoma cells. AID 488899. inhibition, % at 12.5 µM. SK-MEL-5 TRPM1 promoter luciferase, 24 h. 0.83% of 330,000 active;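 active = mean inhibition across replicates of 60% or more, whatever share of single replicates reaches that level; inconclusive = some that reach 60%, reason not given; inactive = mean inhibition across replicates below 60%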
KKLEB cytotox – counter-screen for CF NF-kB inhibitors: cytotoxicity; 0.36% of 360,000 active; activity change (cytotoxicity), % at 5 µM; KKLEB CF airway cells viability, ATPlite luminescence, overnight; stronger effect = lower value; cells stimulated with P. aeruginosa culture filtrate;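 active = corrected activity change at or below -50% at 5 µM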
Shn3 3UTR inh – reduces Shn3 3'UTR luciferase signal in osteoblasts | Clone20 osteoblast Shn3 3'UTR firefly luciferase, 24 h | inhibition, % at 12.5 µM | 0.52% of 360,000 active;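 active = mean inhibition of at least 75% with every replicate also reaching 75%; inconclusive = mean inhibition at least 75% but some replicate below; inactive = mean inhibition below 75%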
Peg3 prom inh – Peg3 promoter activity inhibition | HeLa PEG-Prom luciferase reporter, luminescence, overnight | inhibition, % at 20 µM | 1.7% of 360,000 active;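 active = inhibition of at least 50% at 20 µM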
CF NFkB block – blocks PAF-induced NF-kB reporter in cystic fibrosis cells | AID 588850 | KKLEB NF-kB-GFP reporter, GFP fluorescence overnight | 0.86% of 360,000 active | inhibition, % at 5 µM;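 active = at least 50% inhibition at 5 µM, scaled per plate between neutral and stimulator controls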;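 note: PAF is a Pseudomonas aeruginosa culture filtrate used as stimulus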
HIF-2a block – inhibitors of HIF-2a | 786-0 RCC cells HIF-2a reporter, luciferase luminescence, overnight | inhibition, % at 18.8 µM | 0.72% of 360,000 active;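 active = inhibition of the luminescence signal of 40% or more relative to plate controls, in a single-dose primary screen at 18.75 µM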
Mdm2-MdmX confirm – Mdm2/MdmX (human) interaction inhibition, confirmed | inhibition, % at 8 µM | 99% of 740 active | SaOS-2 split-luciferase Mdm2/MdmX complementation, luminescence | AID 504601 | shares compounds with HIF-2a block;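 active = mean inhibition of the luminescence signal across two replicates at or above 26 percent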
HIF-2a inh conf – confirmation of HIF-2a inhibitors; shares compounds with HIF-2a block; 786-0 RCC cells, HIF-2a luciferase reporter luminescence, overnight; inhibition, % at 18.8 µM; 56% of 1,800 active; AID 651580;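 active = mean inhibition across four replicates of at least 40 percent at the single tested concentration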
HIF-1a counter – inhibits HIF-1a reporter, a counter-screen for HIF-2a inhibitors; shares compounds with HIF-2a block; inhibition, % at 18.8 µM; MiaPaCa-2 HIF-1a luciferase reporter, desferoxamine, overnight; 72% of 1,800 active;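 active = mean inhibition of the reporter signal across four replicates at the single tested dose of 50% or more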
Of the large screens only hits and unclear results are named; the others gave an inactive call (follow-up assays come after a bar, where shown). Shown are actives, neighbours in structure and some others; about 2.7% of the full set was active somewhere.

COc1cc(C(=O)NC(=S)NNC(=O)c2ccc3c(c2)OCO3)cc(OC)c1OC	none
CN(C)CC(CCC(CN(C)C)C(O)(c1ccccc1)c1ccccc1)C(O)(c1ccccc1)c1ccccc1 (centres undefined)	none (no result: TRPM1 prom inh, KKLEB cytotox, Shn3 3UTR inh, Peg3 prom inh, CF NFkB block, HIF-2a block) | Mdm2-MdmX confirm 103.5
COc1ccc(CCNC(=O)c2ccc3c(c2)OCCO3)cc1	none
CCn1nc([N+](=O)[O-])c(C(C#N)c2nc3cc(C(F)(F)F)ccc3s2)c(Cl)c1=O (centres undefined)	CF NFkB block 61 | Mdm2-MdmX confirm 97
Cc1ccc(C)c(N=Nc2ccc(O)c3ncccc23)c1	TRPM1 prom inh 63.6, Shn3 3UTR inh 85.8 | Mdm2-MdmX confirm 100.0
CCCc1nc(SCC(=O)Nc2ccccc2)c2c(=O)n(C)c(=O)n(C)c2n1	none
C=CCn1c(C)cc(C(=O)Cn2ncc(Cl)c(Cl)c2=O)c1C	TRPM1 prom inh 67, KKLEB cytotox -54, Peg3 prom inh 101, CF NFkB block 88, HIF-2a block 94 | HIF-2a inh conf inactive | HIF-1a counter 105
CC(C)CNC(=O)c1cccc(NC(=O)COc2ccc([N+](=O)[O-])cc2)c1	none
CCOc1ccc(OCc2cccc(C(=O)N3CCCCCC3)c2)cc1	HIF-2a block 44 | HIF-2a inh conf inactive | HIF-1a counter inactive
NS(=O)(=O)c1ccc(N/N=C2/CCCCC2C2CCCCC2)c([N+](=O)[O-])c1 (centres undefined)	HIF-2a block 55 | HIF-2a inh conf inactive | HIF-1a counter 104
COc1ccccc1[C@@]1(C)ON(c2ccccc2C(F)(F)F)C1=O	Peg3 prom inh 77.2, HIF-2a block 66.0 | HIF-2a inh conf inactive | HIF-1a counter 101.5
CCCCC(=O)NC(c1ccc(Cl)cc1Cl)c1ccc2cccnc2c1O (centres undefined)	Shn3 3UTR inh 93.2, Peg3 prom inh 54.1 | Mdm2-MdmX confirm 84.7
O=C(/C=C1\OCc2ccccc21)c1ccccc1	none (no result: TRPM1 prom inh, KKLEB cytotox, Shn3 3UTR inh, Peg3 prom inh, CF NFkB block)
COc1ccc(C(=O)c2ccc(CC(=O)O)s2)cc1	HIF-2a block 59 | HIF-2a inh conf 66 | HIF-1a counter 61
O=[N+]([O-])c1cccc(/C=N/Nc2nc(N3CCOCC3)nc(N3CCOCC3)n2)c1	none
COC(=O)c1ccc(N2CCN(C)CC2)c(NC(=O)COc2cccc(C)c2)c1	none
O=C(c1ccccc1)N(CCO)Cc1cc2cc3c(cc2[nH]c1=O)OCCO3	none
OCCN1CCN(c2ncnc3c2ncn3[C@H]2CN(Cc3ccc4c(c3)OCO4)C[C@@H](CO)O2)CC1	none (no result: TRPM1 prom inh)
Cc1ccc(S(=O)(=O)N2CCOCC2)cc1NC(=O)c1cc2ccccc2oc1=O	none
Cc1ccc(NC(=O)c2cc(N3C(=O)C=CC3=O)ccc2N2CCOCC2)cc1	TRPM1 prom inh 80, Peg3 prom inh 108, HIF-2a block 69 | HIF-2a inh conf 69 | HIF-1a counter inactive
N#C/C(=C\c1ccccc1)C(=O)N(c1ccccn1)C1CCCCC1	HIF-2a block 45 | HIF-2a inh conf 46 | HIF-1a counter inactive
COc1ccc(/C=C2\SC(=S)N(CCCC(=O)Nc3cccc(C(=O)O)c3)C2=O)cc1OC	none
COc1ccccc1-c1cc(SC)c(C#N)c(=O)o1	Peg3 prom inh 82, HIF-2a block 42 | HIF-2a inh conf inactive | HIF-1a counter inactive
COc1ccc(C)cc1N(CC(=O)NCCSCc1cccc(Cl)c1)S(C)(=O)=O	none
COc1ccc(C2=NN(C(=O)COC(=O)c3ccc(NC(=O)CC#N)cc3)C(c3ccco3)C2)cc1 (centres undefined)	none
Cc1c(CCC(=O)N2CCC[C@H]2C(=O)O)c(=O)oc2c(C)c3oc4c(c3cc12)CCCC4	HIF-2a block 57 | HIF-2a inh conf 71 | HIF-1a counter inactive
CC(=O)Oc1ccc(C(=O)O)cc1OC(C)=O	none
CC(=O)Nc1ccc(Nc2cc(N3CCOCC3)c3nonc3c2[N+](=O)[O-])cc1	HIF-2a block 42 | HIF-2a inh conf inactive | HIF-1a counter 76
Cc1ccc(S(=O)(=O)N2CCN(c3ncccn3)CC2)cc1C	none
CCOC(=O)c1cc(-c2csc(-c3ccc(C(C)(C)C)cc3)n2)on1	HIF-2a block 57 | HIF-2a inh conf 58 | HIF-1a counter inactive
CCCCNC(=O)C1CCC(CNc2nc(=S)[nH]c3ccccc23)CC1 (centres undefined)	none
C[C@H](NC(=O)c1ccco1)C(=O)Nc1cc(S(=O)(=O)N2CCCC2)ccc1OCC(F)(F)F	none
O=C(NNC(=O)c1ccccc1-c1ccccc1C(=O)O)c1ccccc1	none
CCCCC(=O)NC(c1ccc([N+](=O)[O-])cc1)c1c(O)ccc2ccccc12 (centres undefined)	none
O=C1c2cccc3c([N+](=O)[O-])ccc(c23)C(=O)N1c1ccc(Cl)cn1	Peg3 prom inh 105.4 | Mdm2-MdmX confirm 103.0
CCc1nnc(NC(=O)c2nc(S(=O)(=O)Cc3ccc(C)cc3)ncc2Cl)s1	TRPM1 prom inh 69.5, KKLEB cytotox -82.5, Shn3 3UTR inh 93.7, Peg3 prom inh 105.9, CF NFkB block 93.6, HIF-2a block 49.9 | Mdm2-MdmX confirm 103.0 | HIF-2a inh conf 63.2 | HIF-1a counter 107.5
Cc1oc(-c2ccc3c(c2)OCCO3)cc1C(=O)NCC(=O)O	none
COc1ccc(C(=O)NCCNc2nc3cc(C)cc(C)c3cc2C#N)c(OC)c1	HIF-2a block 65.8 (no result: TRPM1 prom inh, KKLEB cytotox, Shn3 3UTR inh, Peg3 prom inh, CF NFkB block) | HIF-2a inh conf 81.9 | HIF-1a counter 98.0
S=C(N/N=C/c1ccc2ncccc2c1)Nc1ccccc1	HIF-2a block 48.2 | HIF-2a inh conf inactive | HIF-1a counter 63.0
CCCC/C=C/C(NC(=O)c1ccc(C(=O)OC)cc1)c1ccccc1 (centres undefined)	none
OC(c1ccccc1)C(O)c1ccccc1 (centres undefined)	none (no result: TRPM1 prom inh)
CCC(=O)OCCNc1cc(Sc2nccn2C)c2nonc2c1[N+](=O)[O-]	TRPM1 prom inh 92.2, KKLEB cytotox -77.9, Shn3 3UTR inh 89.2, Peg3 prom inh 105.0, CF NFkB block 89.0, HIF-2a block 91.2 | HIF-2a inh conf 80.0 | HIF-1a counter 105.5
O=C(O)c1cccc(-c2nnn(Cc3ccccc3Cl)n2)c1	HIF-2a block 65 | HIF-2a inh conf 63 | HIF-1a counter inactive
